About 64,000 (15%) of roughly 420,000 compounds were called active. About 27% were inconclusive and are not listed. The list is a sample of the results. A number with no mark means an inactive call. Calls follow the shape of the dose curve; as a rule, active = well fitted inhibition curve with a large enough effect; inconclusive = small, poorly fitted or top-dose-only effect; inactive = flat fitted curve, though single readings scatter.
Experiment: qHTS for Inhibitors of human tyrosyl-DNA phosphodiesterase 1 (TDP1): qHTS in cells in absence of CPT; also: nearly all actives have a fitted effect of over 55% in size
Settings: DT40 Tdp1-/- hTDP1 cells, no CPT, ATP luminescence, 48 h; activity change, negative = growth inhibition: at 46.2 µM (top of the series)
How it was run: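 Stably hTDP1-transfected Tdp1-null chicken DT40 cells were treated with library compounds minus camptothecin and grown for at least 48 hr at 37 °C, after which cellular ATP was quantified by luminescence.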
% is scaled to controls: 0 for no effect and ±100 for the full control effect; potency is read from the fitted curve at half-maximal effect.

Row | Structure (SMILES) | activity change, negative = growth inhibition [%] | Potency
1 | CCOC(=O)C1CCN(Cc2c(C(=O)N3CCOCC3)nc3c(C)cccn23)CC1 | -8.96 | –
2 | COC(=O)c1ccc(COC(=O)CNC(=O)c2cccc(OC)c2)o1 | 17.8 | –
3 | COc1ccc(N(C)S(=O)(=O)c2cccc3nsnc23)cc1 | -17.9 | –
4 | Cc1ccc(NC(=O)NNC(=O)c2sccc2-n2cccc2)cc1 | -19.7 | –
5 | COc1ccc(CC(=O)Nc2sc(Cc3ccccc3)c(C)c2C(N)=O)cc1 | -17.9 | –
6 | COc1ccc(Cc2nc3ccc(C(=O)N4CCC(N(C)C)C4)cc3o2)cc1 (stereo not given) | 9.41 | –
7 | CCCNC(=O)c1cc(C2CCCN(C(=O)c3ccc4c(c3)CCO4)C2)on1 (stereo not given) | 6.81 | –
8 | CCOc1ccc(NC(=O)C2CCN(C(=O)N3CCOc4ccccc43)CC2)cc1 | – | 20.6 µM (active)
9 | O=C(CNC(=O)COc1ccccc1)NCCc1ccccn1 | 5.28 | –
10 | O=C1OCC2=C1C(c1ccc(Cl)cc1)c1cc3c(cc1O2)OCO3 (stereo not given) | – | 16.4 µM (active)
11 | CC(C)C(c1nnnn1Cc1ccccc1)N1CCC(C(N)=O)CC1 (stereo not given) | 6.13 | –
12 | Cc1ccc(S(=O)(=O)N2CCCC2C(=O)NCc2ccco2)cc1 (stereo not given) | -18.4 | –
13 | COc1ccc(-n2ncc3c(SCC(=O)NNC(C)=O)ncnc32)cc1 | -27.9 | –
14 | Cc1ccc(CC2S/C(=C(/C#N)C(=O)N3CCOCC3)N(c3ccccc3)C2=O)cc1 (stereo not given) | – | inactive
15 | Nc1nnc2c(C(F)(F)F)nc3ccccc3n12 | -21.9 | –
16 | CCOC(=O)NN1C(=O)c2ccccc2NC1c1ccccc1O (stereo not given) | – | 23.1 µM (active)
17 | O=C(NCC1CCN(Cc2ccccc2Cl)CC1)Nc1cccc(Cl)c1 | – | 18.4 µM (active)
18 | O=C(c1ccc(Cl)c(S(=O)(=O)N2CCCCCC2)c1)N1CCN(c2ccc(O)cc2)CC1 | -47.4 | –
19 | COc1ccc(NC(C)=O)cc1NC(=O)CN1CCN(c2ccc(F)cc2)CC1 | -26.4 | –
20 | CCOC(=O)N1CCN(C(c2ccnc3ccccc23)c2nnnn2-c2c(C)cccc2C)CC1 (stereo not given) | -23 | –
21 | COc1cc(NC(=O)C2=CC(c3ccc(C)cc3)=NS(=O)(=O)N2C)cc(OC)c1OC | -45.5 | –
22 | CCN1CCN(C(c2ccc(C)cc2)c2c(O)cc(C)n(Cc3ccco3)c2=O)CC1 (stereo not given) | -8.76 | –
23 | O=C(NN1C(=O)C2C3C=CC(C3)C2C1=O)c1ccco1 (stereo not given) | -3.19 | –
24 | CCN(CC)CCNc1ccc(Cl)cc1[N+](=O)[O-] | -24.4 | –
25 | Cc1cc(NC(=O)CCS(=O)(=O)c2ccc(F)cc2)no1 | -10 | –
26 | C=CCNC(=S)/N=c1/ccccn1Cc1ccccc1 | – | 1.84 µM (active)
27 | CC(C)(C)n1nnc(CCc2nnn(C(C)(C)C)n2)n1 | -13.1 | –

Row | Structure (SMILES) | activity change, negative = growth inhibition [%] | Potency
28 | O=C(Nc1ccc2oc(-c3ccc(O)c(Br)c3)nc2c1)c1cc2ccccc2o1 | -8.41 | –
29 | O=C(/C=C/c1ccccc1[N+](=O)[O-])NCC1CCCO1 (stereo not given) | 6.91 | –
30 | Cc1c(C(=O)NCC2CCCN(C)C2)cnn1-c1nccc(-c2ccco2)n1 (stereo not given) | -0.77 | –
31 | Cc1ccc(S(=O)(=O)NNC(=O)Nc2cccc3ccccc23)cc1 | -108 | –
32 | COC(=O)C1=CN(c2c(C)cc(C)cc2C)C(N)=C(C#N)C1c1cccc(F)c1 (stereo not given) | – | 14.6 µM (active)
33 | COC(=O)c1ccccc1NC(=O)CN(Cc1ccccc1)S(C)(=O)=O | -23.5 | –
34 | CNc1nc(Nc2ccc(C)c(Cl)c2)nc(N)c1[N+](=O)[O-] | – | 6.51 µM (active)
35 | CSc1ccc(CCNC(=O)c2cnn(-c3ccccc3)c2-n2cccc2)cc1 | – | 14.6 µM (active)
36 | Cc1cc2cc3c(N)[nH]nc3nc2cc1C | -21.4 | –
37 | Cc1cc(Cl)c(S(=O)(=O)Nc2ccc3c(c2)OCCO3)cc1OCC(N)=O | -29.7 | –
38 | C=CCOC(=O)C1=C(C)N=C2SCCC(=O)N2C1/C=C/c1ccccc1OC (stereo not given) | -1.5 | –
39 | O=C(NCc1ccccc1)[C@H]1C[C@@H]1[C@H](NP(=O)(c1ccccc1)c1ccccc1)c1ccccc1 | – | 20.6 µM (active)
40 | Oc1ccc(N=Cc2sc3ccccc3c2Cl)cc1 | – | 10.3 µM (active)
41 | CC(C)CCN1CCN(Cc2cn[nH]c2C2CCCCC2)CC1CCO (stereo not given) | -14.3 | –
42 | CN(CC(=O)Nc1ccccc1Cl)C(=O)COc1cccc2c1OC(C)(C)C2 | -23.2 | –
43 | O=C(CCCCCn1c(=O)[nH]c2ccccc2c1=O)NCCc1c[nH]c2ccccc12 | -21 | –
44 | CCCC[C@@H]1CN=C(N)N1CCc1cc(C(F)(F)F)cc(C(F)(F)F)c1 | – | 1.3 µM (active)
45 | O=C(O)c1ccccc1-c1ccccc1C(=O)Nc1cccc2ccccc12 | -2.15 | –
46 | CCC1Oc2ccccc2N(CC(=O)NCCCN2CCN(CC)CC2)C1=O (stereo not given) | 10.1 | –
47 | O=C(Cc1ccccc1)NC(=S)Nc1ccc(N2CCCCC2)cc1 | – | 23.1 µM (active)
48 | COC(=O)CCc1sc(Nc2ccc(Br)cc2)nc1-c1ccc(OC)cc1 | – | 13 µM (active)
49 | CCOCc1nnc(NC(=O)CCC2CCCCC2)s1 | -26.3 | –
50 | CCCOc1ccc(NC(=O)CC2C(=O)N(c3ccccc3)C(=O)N2Cc2ccco2)cc1 (stereo not given) | – | 20.6 µM (active)
51 | COc1ccc2c(c1)c1ncn(Cc3ccccn3)c(=O)c1n2C | 4.45 | –
52 | CCOC(=O)[C@@H]1[C@H]2COc3cc(OC)ccc3[C@@H]2N2C(=O)N(c3cccc(C)c3)C(=O)[C@@]12C | -25.7 | –
53 | COc1ccc(CNC(=O)CSc2n[nH]c(N)n2)cc1OC | -13.1 | –
54 | O=C(Nc1nc2ccc([N+](=O)[O-])cc2s1)c1ccncc1 | -13.7 | –

Row | Structure (SMILES) | activity change, negative = growth inhibition [%] | Potency
55 | O=C(CSc1nnc(-c2cccs2)n1-c1ccccc1)NCc1ccco1 | -11.9 | –
56 | CC(CNC(=O)Cn1cnc2c(OCc3ccccc3)ncnc21)c1ccccc1 (stereo not given) | -19.5 | –
57 | O=C(c1cccc([N+](=O)[O-])c1)N1CCN(Cc2ccccc2)CC1 | 6.66 | –
58 | O=C(NCc1ccc(F)cc1)C(c1ccccc1)N(C(=O)c1csnn1)C1CC1 (stereo not given) | -5.76 | –
59 | Cc1cc(=O)oc2cc(OC(C)C(=O)Nc3ccc(N4CCOCC4)cc3)ccc12 (stereo not given) | -14.8 | –
60 | COCC(=O)Nc1nnc(COc2ccccc2)s1 | -3.11 | –
61 | C=C1C([C@@]2(C)C(OC(C)=O)CC(=O)O[C@@](C)(COC(C)=O)C2CC(=O)OC)C(OC=O)C(OC(=O)C(O)C(C)CC)[C@]2(C)C(c3ccoc3)CC(=O)C12O (stereo not given in full) | – | 4.61 µM (active)
62 | Nc1nonc1-n1nnc(C(=O)N/N=C/c2cc(Br)ccc2O)c1CSC1=NCCS1 | – | 6.51 µM (active)
63 | COc1ccccc1OCCCn1c(-c2ccc(Cl)cc2)nc2ccccc2c1=O | 6.13 | –
64 | CC(=O)c1ccc(OCC(=O)N(C)C2CCS(=O)(=O)C2)cc1 (stereo not given) | -0.124 | –
65 | CCOC(=O)[C@H]1[C@H]2COc3cc(OC)ccc3[C@@H]2N2C(=O)N(c3ccc(Br)cc3)C(=O)[C@@]12C | – | 18.4 µM (active)
66 | CCOC(=O)CN(C(=O)CN1CCOCC1)c1ccc(Br)cc1 | -10.1 | –
67 | COC(=O)c1ccc(C)c(NC(=O)Cn2c(C)csc2=O)c1 | 23.5 | –
68 | CCSc1sc(CC)cc1C=O | -5.26 | –
69 | Cc1ccc(CNC(=O)CCC(=O)N2Cc3ccccc3Oc3ncccc32)cc1 | -21.9 | –
70 | Nc1scc[n+]1Cc1cccc2cccnc12 | 0.571 | –
71 | COc1ccc(/C=C(/NC(=O)c2ccco2)C(=O)Nc2ccc(C(C)=O)cc2)cc1 | -8.62 | –
72 | CC(N)C12CC3CC(CC(O)(C3)C1)C2 (stereo not given) | 4.71 | –
73 | O=C(NNc1ccccc1Cl)C(O)(c1cccc(C(F)(F)F)c1)c1cccc(C(F)(F)F)c1 | – | 16.4 µM (active)
74 | COC(=O)c1c(-c2ccc(C)cc2)csc1N | -19.4 | –
75 | COc1ccc(OCC(=O)NNC(=O)C2CCC2)cc1 | -5.78 | –
76 | CCn1nc(C)c(CNC(=O)C2CCC(=O)N(Cc3cccc(F)c3)C2)c1C (stereo not given) | -2.49 | –
77 | Cc1cc(C)cc(NC(=O)N(C)Cc2ccccc2)c1 | -6.83 | –
78 | CS(=O)(=O)N1CCN(c2cccc(Cl)n2)CC1 | -12.8 | –
79 | CC(C)C[C@H](NC(=O)N1CC(=O)Nc2ccccc21)C(=O)N[C@H](Cc1ccccc1)C(=O)O | 6.12 | –
80 | Cc1ccc(-c2cc(=O)c3ccc(F)cc3[nH]2)cc1 | – | 13 µM (active)
81 | CCOC(=O)c1ccc(COC(=O)c2cc(=O)[nH]c3ccccc23)o1 | 5.73 | –

Row | Structure (SMILES) | activity change, negative = growth inhibition [%] | Potency
82 | CO/N=C(\C(=O)N[C@@H]1C(=O)N2C(C(=O)O)=C(C[N+]3(C)CCCC3)CS[C@H]12)c1csc(N)n1 | -2.94 | –
83 | COc1ccccc1N1CCN(/N=C\C(Br)=C\c2ccccc2)CC1 | – | 7.31 µM (active)
84 | CC(C)C(=O)NCc1cc(-c2ccc(Cl)cc2)no1 | 8.37 | –
85 | O=C(Nc1ccc(OCC(=O)N2CCOCC2)cc1)c1cc(F)c(F)cc1Cl | -18.8 | –
86 | COc1cc2[nH]c(=S)n(CCN3CCCCC3C)c(=O)c2cc1OC (stereo not given) | -19.2 | –
87 | COc1ccccc1CNC(=O)CCCn1c(=O)c2ccccc2n(CC(=O)Nc2ccc(C)cc2Cl)c1=O | -24.6 | –
88 | CC(Oc1ccccc1F)C(=O)NN (stereo not given) | -2.53 | –
89 | COc1ccc(-n2c(C)cc(C(=O)CN3C(=O)NC4(CCc5ccccc54)C3=O)c2C)cc1 (stereo not given) | – | 18.4 µM (active)
90 | COc1ccc2oc(=O)c(C(=O)O)cc2c1 | -17.5 | –
91 | NC(=O)c1ncc(C(F)(F)F)cc1Oc1ccc(F)cc1 | 7.01 | –
92 | COc1cccc(NC(=O)C(C)Oc2ccccc2)c1 (stereo not given) | -12.3 | –
93 | COc1cccc(-c2nc3n(n2)C(c2ccccc2Cl)C(C(N)=O)=C(C)N3)c1 (stereo not given) | -28.2 | –
94 | COC(=O)c1cc(NC(=O)CN2CCN(C(C)=O)CC2)cc(C(=O)OC)c1 | -5.06 | –
95 | [O-][n+]1ccc(OCc2ccccc2)cc1 | 3.86 | –
96 | COc1ccc(-c2[nH]nc(-c3ccccc3)c2-c2nc3ccccc3[nH]2)cc1 | -7.56 | –
97 | Cc1ccc(C(c2sc3nc(C)nn3c2O)N2CCN(c3ccccc3)CC2)cc1 (stereo not given) | -13.8 | –
98 | O=C(c1ccccc1)c1cccn1CC(=O)N1CCN(c2ccc(F)cc2)CC1 | -25.7 | –
99 | CS(=O)(=O)c1ccc(Cl)c(NC(=O)COC(=O)c2ncc(Cl)c(Cl)c2Cl)c1 | -3.02 | –
100 | Cc1ccc(S(=O)(=O)CC(=O)Nc2nnc(C)s2)cc1 | 3.14 | –
101 | Cc1ccccc1NC(=O)c1cc(S(=O)(=O)Nc2cccc(C(=O)O)c2)ccc1Cl | 16 | –
102 | CN(C)S(=O)(=O)c1ccc(N/C=C(\[N+](=O)[O-])S(=O)(=O)c2ccccc2)cc1 | -20.4 | –
103 | Cc1ccc(NS(=O)(=O)c2ccc(C(=O)NCCCN3CCOCC3)cc2)cc1 | -3.36 | –
104 | N#Cc1ccsc1NC(=O)CN1CCCCC1 | -24.9 | –
105 | COc1cccc(C(=O)NC2=NC(c3ccc(N(C)C)cc3)CC(=O)N2)c1 (stereo not given) | -24.2 | –
